The text below walks through data of PubChem BioAssay (EPA / NIEHS).

A word on the AC50: it is the midpoint of the concentration-response curve, whichever way the signal moves.

Records with an inconclusive call do not appear. The source made the active and inactive calls. The calls were made as follows, unless noted: active = hit-call score of the fitted dose curve at least 0.9, where 1 is the maximum; inconclusive = response in the unintended direction; inactive = score below 0.9.

Assay [1] deals with Nuclear receptor subfamily 1 group I member 3 (Homo sapiens) (UniProt Q14994). In words: ATG_CAR_TRANS: Attagene TRANS-FACTORIAL HepG2 Assay for human Constitutive Androstane Receptor (CAR) (AID 2282969).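 Also: activators raise reporter mRNA above DMSO so AC50 marks induction.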 As to conditions: HepG2 Attagene TRANS-FACTORIAL CAR reporter. The essentials:
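Readout is reporter mRNA induction, quantified by fluorescent primer extension and capillary electrophoresis after RT-PCR. Cells were HepG2 transiently carrying chimeric NR-Gal4 constructs with GAL4-UAS reporters, treated for 24 h; activity scored upward from DMSO.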

For assay [2], the target named is Estrogen receptor (Homo sapiens) (UniProt P03372). In words: ATG_ERa_TRANS: Attagene TRANS-FACTORIAL HepG2 Assay for human Estrogen Receptor alpha (ERa) (AID 2282970). The conditions noted are these: HepG2 Attagene TRANS ERa GAL4 reporter, mRNA. An outline of the steps: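 HepG2 cells transiently transfected with multiplexed GAL4-UAS reporter units; ERa activity read via exogenous chimeric NR-Gal4 protein. After 24 hour compound exposure, reporter mRNA measured by RT-PCR with 6-FAM labelling and capillary electrophoresis; gain-of-signal fitted relative to DMSO.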

The target in assay [3] is X-box-binding protein 1 (Homo sapiens) (UniProt P17861). In words: ATG_Xbp1_CIS: Attagene CIS-FACTORIAL HepG2 Assay for human X-box Binding Protein 1 (XBP1) (AID 2282972; active = hit-call score of the fitted dose curve at least 0.9, where 1 is the maximum; inactive = score below 0.9). The conditions noted are these: HepG2 XBP1 cis-element reporter, Attagene multiplex; actives raise or lower the signal. An outline of the steps: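 HepG2 cells transiently transfected with multiple cis-element reporter units report endogenous TF activity; 24 h exposure, then reporter mRNA measured by RT-PCR, 6-FAM labelling, HpaI digestion and capillary electrophoresis. Bidirectional fitting versus DMSO.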
Sequence of X-box-binding protein 1 (Homo sapiens) (P17861 whole entry, looked up): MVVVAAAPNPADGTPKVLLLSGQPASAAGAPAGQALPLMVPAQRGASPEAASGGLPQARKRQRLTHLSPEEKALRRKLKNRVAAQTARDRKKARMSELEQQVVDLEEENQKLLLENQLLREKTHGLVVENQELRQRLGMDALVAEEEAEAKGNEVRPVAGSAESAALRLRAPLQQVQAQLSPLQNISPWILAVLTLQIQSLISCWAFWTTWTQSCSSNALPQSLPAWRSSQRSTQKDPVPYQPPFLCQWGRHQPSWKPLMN

Assay [4] can be described thus: ATG_GAL4_TRANS: Attagene TRANS-FACTORIAL HepG2 Assay for GAL4 (Internal Marker) (AID 2282976). The conditions noted are these: HepG2 Attagene TRANS GAL4 internal marker reporter. An outline of the steps: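 HepG2 cells transiently transfected with multiplexed GAL4-UAS reporter constructs were dosed for 24 h. Reporter mRNA was measured by RT-PCR, 6-FAM primer extension, HpaI digestion and capillary electrophoresis, and gain of signal was fitted relative to DMSO.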

For assay [5], the target named is Glucocorticoid receptor (Homo sapiens) (UniProt P04150). Briefly: ATG_GR_TRANS: Attagene TRANS-FACTORIAL HepG2 Assay for human Glucocorticoid Receptor (GR) (AID 2282978).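 Also: activators score as hits since higher reporter transcript over DMSO is fitted.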 The conditions noted are these: HepG2 Attagene TRANS GR reporter, mRNA transcription. The essentials:
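Fluorescent capillary-electrophoresis quantitation of reporter mRNA is the readout, taken 24 h after dosing human HepG2 cells carrying transiently transfected GAL4-UAS reporter units activated by chimeric NR-GAL4 fusions; activity scored as induction over DMSO.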

Assay [6] in a line: ATG_M_06_TRANS: Attagene TRANS-FACTORIAL HepG2 Assay for M06 Transcription Factor (Internal Marker) (AID 2282983). As to conditions: HepG2 Attagene TRANS M06 internal marker reporter. The essentials:
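HepG2 cells transiently transfected with multiplexed GAL4-UAS reporter transcription units; after 24 h compound exposure, reporter mRNA measured by RT-PCR, FAM-labelled primer extension, HpaI digestion and capillary electrophoresis. Gain-of-signal fitted versus DMSO baseline; background control readout.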

Assay [7] concerns the target Transcriptional activator Myb (Homo sapiens) (UniProt P10242). Briefly: ATG_Myb_CIS: Attagene CIS-FACTORIAL HepG2 Assay for human Myeloblastosis (Myb) Proto-Oncogene Transcription Factor (AID 2282986; active = hit-call score of the fitted dose curve at least 0.9, where 1 is the maximum; inactive = score below 0.9). As to conditions: HepG2 Attagene CIS-FACTORIAL Myb reporter transcription; actives raise or lower the signal. An outline of the steps: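 Reporter transcript levels, quantified by fluorescent RT-PCR and capillary electrophoresis, serve as the read-out. Transfected HepG2 cells carrying cis-promoter reporter units are dosed for 24 hours, and curves are fitted bidirectionally against DMSO controls.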

The target of assay [8] is Nuclear respiratory factor 1 (Homo sapiens) (UniProt Q16656). Briefly: ATG_NRF1_CIS: Attagene CIS-FACTORIAL HepG2 Assay for human Nuclear Respiratory Factor 1 (NRF1) Orphan Gene (AID 2282987; active = hit-call score of the fitted dose curve at least 0.9, where 1 is the maximum; inactive = score below 0.9). As to conditions: HepG2 NRF1 cis-element reporter, Attagene multiplex; actives raise or lower the signal. The essentials:
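Multiplexed cis-reporter assay, HepG2 cells, 24 h treatment. Total RNA → oligo(dT) RT → PCR with reporter-specific primers → 6-FAM primer extension → HpaI cut → CE. Bidirectional fit vs DMSO.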

A short description of assay [9]: ATG_NFI_CIS: Attagene CIS-FACTORIAL HepG2 Assay for human Nuclear Factor I (NFI) (AID 2282989; active = hit-call score of the fitted dose curve at least 0.9, where 1 is the maximum; inactive = score below 0.9). As to conditions: HepG2 cis-regulatory reporter, NFI response element transcription; actives raise or lower the signal. The essentials:
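Reporter transcripts were measured by RT-PCR with fluorescent primer extension and capillary electrophoresis 24 h post-treatment. HepG2 cells carried transiently transfected cis-regulated reporter constructs reporting endogenous factor activity; gain or loss fitted against DMSO baseline.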

In assay [10] the target is Myc proto-oncogene protein (Homo sapiens) (UniProt P01106). In words: ATG_Myc_CIS: Attagene CIS-FACTORIAL HepG2 Assay for human Myelocytomatosis (Myc) Proto-Oncogene Transcription Factor (AID 2282990; active = hit-call score of the fitted dose curve at least 0.9, where 1 is the maximum; inactive = score below 0.9). The conditions noted are these: HepG2, Attagene cis-reporter transcription factor activity; actives raise or lower the signal. The essentials:
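HepG2, transient MRTU transfection (cis promoters, endogenous TFs); 24 h dosing; TriZol RNA → oligo(dT) RT → PCR → 6-FAM primer extension → HpaI cut → CE. Bidirectional fit vs DMSO.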

Assay [11] has as its target Steroid hormone receptor ERR1 (Homo sapiens) (UniProt P11474). In words: ATG_ERRa_TRANS: Attagene TRANS-FACTORIAL HepG2 Assay for human Estrogen-Related Receptor alpha (ERRa) (AID 2282971). The conditions noted are these: HepG2 Attagene TRANS reporter, ERRa transactivation. The essentials:
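HepG2 cells transiently transfected with multiplexed GAL4-UAS reporter units reading chimeric ERRa-Gal4 activity; 24 h compound exposure. Reporter mRNA measured by RT-PCR, 6-FAM labelling, HpaI digest and capillary electrophoresis; gain of signal fitted versus DMSO baseline.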

Assay [12] in a line: ATG_M_19_TRANS: Attagene TRANS-FACTORIAL HepG2 Assay for M19 Transcription Factor (Internal Marker) (AID 2282974). The conditions noted are these: HepG2 Attagene TRANS-FACTORIAL M19 internal marker reporter. The essentials: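 Fluorescence of 6-FAM-labelled reporter cDNA fragments, separated by capillary electrophoresis, served as the readout. These derived from HepG2 cells carrying transfected GAL4-UAS reporter units after 24 h dosing, with DMSO as negative control.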

The target in assay [13] is Estrogen-related receptor gamma (Homo sapiens) (UniProt P62508). Briefly: ATG_ERRg_TRANS: Attagene TRANS-FACTORIAL HepG2 Assay for human Estrogen-Related Receptor gamma (ERRg) (AID 2282977).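 Also: hits increase reporter signal over DMSO so potencies reflect activators.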 The conditions noted are these: HepG2 Attagene TRANS reporter, ERRg transactivation. An outline of the steps:
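HepG2 cells transiently transfected with multiplexed GAL4-UAS reporter units driven by chimeric NR-Gal4 proteins; 24 h exposure. Reporter mRNA quantified by RT-PCR, fluorescent labelling, HpaI digestion and capillary electrophoresis; gain of signal vs DMSO.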

Assay [14] addresses Oxysterols receptor LXR-alpha (Homo sapiens) (UniProt Q13133). In words: ATG_LXRa_TRANS: Attagene TRANS-FACTORIAL HepG2 Assay for human Liver X Receptor alpha (LXRa) (AID 2282980). The conditions noted are these: HepG2 Attagene TRANS reporter, LXRa transactivation. An outline of the steps:
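HepG2 cells were transiently transfected with multiplexed reporter units driven by chimeric LXRa–GAL4 fusion proteins, then dosed for 24 h. Reporter mRNA was quantified by RT-PCR, fluorescent labelling and capillary electrophoresis; gain of signal fitted against DMSO baseline.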

For assay [15], the target named is Oxysterols receptor LXR-beta (Homo sapiens) (UniProt P55055). Briefly: ATG_LXRb_TRANS: Attagene TRANS-FACTORIAL HepG2 Assay for human Liver X Receptor beta (LXRb) (AID 2282981). As to conditions: HepG2 Attagene TRANS GAL4-LXRb reporter, mRNA. The essentials:
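Transient transfection HepG2 (multiplexed RTUs, GAL4-UAS); NR-Gal4 chimera; 24 h exposure; RNA → RT-PCR → 6-FAM primer extension → HpaI → CE; increase vs DMSO.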

In assay [16] the target is Hepatocyte nuclear factor 4-alpha (Homo sapiens) (UniProt P41235). In words: ATG_HNF4a_TRANS: Attagene TRANS-FACTORIAL HepG2 Assay for human Hepatocyte Nuclear Factor 4 alpha (HNF4a) (AID 2282982). As to conditions: HepG2 HNF4a transactivation reporter, mRNA readout. An outline of the steps: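 Readout is fluorescent reporter-transcript fragments resolved by capillary electrophoresis after RT-PCR from HepG2 cells dosed for 24 h. Cells carried transfected GAL4-UAS reporter constructs measuring exogenous NR-GAL4 chimera activity; DMSO served as baseline.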

The nature of assay [17]: ATG_M_32_TRANS: Attagene TRANS-FACTORIAL HepG2 Assay for M32 Transcription Factor (Internal Marker) (AID 2282984). The conditions noted are these: HepG2 Attagene TRANS M32 internal marker reporter. An outline of the steps:
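Measures reporter mRNA induction in human HepG2 liver cells after 24 h chemical treatment. Transcripts from transiently transfected GAL4-UAS reporter units are amplified, fluorescently labelled and sized by capillary electrophoresis; gain of signal relative to DMSO.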

In assay [18] the target is Nuclear receptor subfamily 4 group A member 2 (Homo sapiens) (UniProt P43354). Briefly: ATG_NURR1_TRANS: Attagene TRANS-FACTORIAL HepG2 Assay for human Nuclear Receptor Related Protein 1 (NURR1) (AID 2282985). The conditions noted are these: HepG2 Attagene TRANS reporter, mRNA readout. The essentials: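 Transient transfection of HepG2, human liver cells, with multiple GAL4-UAS reporter transcription units. Cells dosed 24 h, RNA isolated, reverse-transcribed, PCR-amplified, FAM-labelled, HpaI-digested, sized by capillary electrophoresis. DMSO served as negative control.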

Assay [19] deals with Androgen receptor (Homo sapiens) (UniProt P10275). In words: ATG_AR_TRANS: Attagene TRANS-FACTORIAL HepG2 Assay for human Androgen Receptor (AR) (AID 2282973). As to conditions: HepG2 Attagene TRANS-FACTORIAL AR reporter transcription. An outline of the steps: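 HepG2 cells transiently transfected with multiplexed GAL4-UAS reporter units and chimeric NR-Gal4 fusion; 24 h compound exposure. Reporter mRNA measured by RT-PCR, 6-FAM labelling, HpaI digestion and capillary electrophoresis; gain-of-signal fitted relative to DMSO baseline.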
Sequence of Androgen receptor (Homo sapiens) (P10275 whole entry, looked up, the tested form may be a part): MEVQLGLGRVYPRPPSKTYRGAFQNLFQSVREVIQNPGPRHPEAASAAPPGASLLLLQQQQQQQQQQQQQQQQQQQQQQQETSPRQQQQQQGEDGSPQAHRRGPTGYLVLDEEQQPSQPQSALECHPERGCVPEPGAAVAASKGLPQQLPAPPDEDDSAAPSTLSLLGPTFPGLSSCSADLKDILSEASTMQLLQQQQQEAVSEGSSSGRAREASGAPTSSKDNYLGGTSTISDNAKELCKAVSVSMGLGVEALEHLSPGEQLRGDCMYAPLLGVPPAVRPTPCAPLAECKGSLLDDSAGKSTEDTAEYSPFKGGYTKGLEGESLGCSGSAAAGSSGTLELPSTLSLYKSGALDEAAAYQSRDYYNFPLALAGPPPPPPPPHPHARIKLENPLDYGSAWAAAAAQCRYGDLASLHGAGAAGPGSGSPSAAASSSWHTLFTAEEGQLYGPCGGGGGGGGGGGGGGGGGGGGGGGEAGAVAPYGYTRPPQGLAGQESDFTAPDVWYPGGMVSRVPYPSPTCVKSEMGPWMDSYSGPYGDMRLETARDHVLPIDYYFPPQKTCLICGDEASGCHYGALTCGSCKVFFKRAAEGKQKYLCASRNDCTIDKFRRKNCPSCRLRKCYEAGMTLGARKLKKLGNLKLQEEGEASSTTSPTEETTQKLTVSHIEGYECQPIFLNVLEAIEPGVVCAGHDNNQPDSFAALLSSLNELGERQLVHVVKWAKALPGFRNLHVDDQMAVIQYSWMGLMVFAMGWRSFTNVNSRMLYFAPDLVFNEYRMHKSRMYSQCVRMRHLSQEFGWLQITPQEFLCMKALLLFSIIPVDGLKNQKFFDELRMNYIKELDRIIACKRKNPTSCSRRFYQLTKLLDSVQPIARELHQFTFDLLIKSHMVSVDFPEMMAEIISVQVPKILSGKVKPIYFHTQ

The target of assay [20] is Bile acid receptor (Homo sapiens) (UniProt Q96RI1). In words: ATG_FXR_TRANS: Attagene TRANS-FACTORIAL HepG2 Assay for Farnesoid X Receptor (FXR) (AID 2282979).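 Also: hits raise reporter mRNA above DMSO so AC50 marks FXR activation.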 As to conditions: HepG2 Attagene TRANS FXR-GAL4 reporter transcription. The essentials:
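HepG2 cells transiently transfected with reporter constructs in which a chimeric FXR-GAL4 protein drives a GAL4-UAS reporter; 24 h compound exposure. Reporter mRNA measured by RT-PCR, FAM labelling, HpaI digestion and capillary electrophoresis; gain-of-signal versus DMSO.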

Sequence of Transcriptional activator Myb (Homo sapiens) (P10242 whole entry, looked up): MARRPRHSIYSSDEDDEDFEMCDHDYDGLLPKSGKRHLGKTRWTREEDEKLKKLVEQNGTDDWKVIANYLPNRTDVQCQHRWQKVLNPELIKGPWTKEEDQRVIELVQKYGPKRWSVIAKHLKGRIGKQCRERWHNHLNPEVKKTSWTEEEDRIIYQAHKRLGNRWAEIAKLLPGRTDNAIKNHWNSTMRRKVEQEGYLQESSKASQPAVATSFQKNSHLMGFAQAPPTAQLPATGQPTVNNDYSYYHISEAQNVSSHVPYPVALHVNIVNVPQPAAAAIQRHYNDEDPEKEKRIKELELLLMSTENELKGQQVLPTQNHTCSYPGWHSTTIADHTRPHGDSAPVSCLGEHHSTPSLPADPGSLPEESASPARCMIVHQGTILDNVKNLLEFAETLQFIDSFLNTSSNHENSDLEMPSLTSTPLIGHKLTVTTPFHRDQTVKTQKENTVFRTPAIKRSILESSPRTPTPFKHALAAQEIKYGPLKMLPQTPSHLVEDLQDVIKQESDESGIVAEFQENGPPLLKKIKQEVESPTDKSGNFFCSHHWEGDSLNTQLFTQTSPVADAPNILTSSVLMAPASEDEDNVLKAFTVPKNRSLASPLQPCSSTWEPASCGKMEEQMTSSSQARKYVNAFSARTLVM
Sequence of Nuclear receptor subfamily 1 group I member 3 (Homo sapiens) (Q14994 whole entry, looked up, the tested form may be a part): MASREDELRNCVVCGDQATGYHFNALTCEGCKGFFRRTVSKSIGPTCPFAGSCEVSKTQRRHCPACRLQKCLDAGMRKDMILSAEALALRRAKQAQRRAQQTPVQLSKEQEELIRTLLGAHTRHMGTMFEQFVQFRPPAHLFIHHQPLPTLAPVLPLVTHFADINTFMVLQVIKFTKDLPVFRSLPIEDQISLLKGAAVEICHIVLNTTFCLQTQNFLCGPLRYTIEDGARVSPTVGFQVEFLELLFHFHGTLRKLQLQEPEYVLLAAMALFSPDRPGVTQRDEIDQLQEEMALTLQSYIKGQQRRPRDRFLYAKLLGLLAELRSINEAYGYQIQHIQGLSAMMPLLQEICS
Sequence of Glucocorticoid receptor (Homo sapiens) (P04150 whole entry, looked up, the tested form may be a part): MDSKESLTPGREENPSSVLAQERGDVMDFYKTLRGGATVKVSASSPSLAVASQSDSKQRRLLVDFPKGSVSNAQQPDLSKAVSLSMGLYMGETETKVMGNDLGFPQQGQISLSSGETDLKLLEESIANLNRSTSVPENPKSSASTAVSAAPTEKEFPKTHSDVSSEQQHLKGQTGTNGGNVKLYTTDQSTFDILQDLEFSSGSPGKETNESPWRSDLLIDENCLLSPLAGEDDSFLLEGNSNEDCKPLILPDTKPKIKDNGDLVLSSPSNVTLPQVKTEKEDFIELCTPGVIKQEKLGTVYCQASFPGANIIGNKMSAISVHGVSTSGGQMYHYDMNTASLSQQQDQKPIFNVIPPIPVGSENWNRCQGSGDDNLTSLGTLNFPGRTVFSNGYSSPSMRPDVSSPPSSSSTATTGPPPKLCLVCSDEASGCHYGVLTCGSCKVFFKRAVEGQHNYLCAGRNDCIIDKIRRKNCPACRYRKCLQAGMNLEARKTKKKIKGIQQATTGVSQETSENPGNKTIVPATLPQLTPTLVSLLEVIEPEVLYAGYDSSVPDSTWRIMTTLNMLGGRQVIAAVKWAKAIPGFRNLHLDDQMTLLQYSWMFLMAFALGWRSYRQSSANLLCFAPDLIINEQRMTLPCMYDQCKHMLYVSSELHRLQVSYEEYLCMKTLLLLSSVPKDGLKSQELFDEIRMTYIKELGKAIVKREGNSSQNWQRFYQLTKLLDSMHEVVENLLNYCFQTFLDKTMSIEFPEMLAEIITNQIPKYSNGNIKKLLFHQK
Sequence of Oxysterols receptor LXR-beta (Homo sapiens) (P55055 whole entry, looked up, the tested form may be a part): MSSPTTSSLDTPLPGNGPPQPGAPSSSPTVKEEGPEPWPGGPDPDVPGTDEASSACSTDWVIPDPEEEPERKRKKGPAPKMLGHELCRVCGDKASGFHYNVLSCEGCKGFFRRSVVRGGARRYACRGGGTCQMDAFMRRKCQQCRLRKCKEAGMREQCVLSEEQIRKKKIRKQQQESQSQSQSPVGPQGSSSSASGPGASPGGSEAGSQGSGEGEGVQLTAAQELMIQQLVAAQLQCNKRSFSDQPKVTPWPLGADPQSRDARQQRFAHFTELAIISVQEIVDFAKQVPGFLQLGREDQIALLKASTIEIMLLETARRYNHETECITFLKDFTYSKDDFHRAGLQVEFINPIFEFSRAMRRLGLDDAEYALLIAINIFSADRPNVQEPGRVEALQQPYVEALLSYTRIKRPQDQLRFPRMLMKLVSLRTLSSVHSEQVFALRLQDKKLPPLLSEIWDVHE
Sequence of Nuclear respiratory factor 1 (Homo sapiens) (Q16656 whole entry, looked up): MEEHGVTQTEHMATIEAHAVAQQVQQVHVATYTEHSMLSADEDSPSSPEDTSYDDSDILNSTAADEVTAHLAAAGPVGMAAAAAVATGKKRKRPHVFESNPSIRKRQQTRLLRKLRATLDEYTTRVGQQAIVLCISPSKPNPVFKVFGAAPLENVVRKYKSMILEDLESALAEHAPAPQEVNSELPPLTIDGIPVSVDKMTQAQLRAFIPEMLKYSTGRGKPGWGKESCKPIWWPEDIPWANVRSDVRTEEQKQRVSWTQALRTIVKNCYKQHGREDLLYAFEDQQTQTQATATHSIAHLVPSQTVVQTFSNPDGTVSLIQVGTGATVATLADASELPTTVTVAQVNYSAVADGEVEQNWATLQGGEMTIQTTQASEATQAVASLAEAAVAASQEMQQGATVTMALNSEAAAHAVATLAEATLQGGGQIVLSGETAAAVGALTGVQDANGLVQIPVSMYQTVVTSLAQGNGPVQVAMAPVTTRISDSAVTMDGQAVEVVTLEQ
Sequence of Myc proto-oncogene protein (Homo sapiens) (P01106 whole entry, looked up): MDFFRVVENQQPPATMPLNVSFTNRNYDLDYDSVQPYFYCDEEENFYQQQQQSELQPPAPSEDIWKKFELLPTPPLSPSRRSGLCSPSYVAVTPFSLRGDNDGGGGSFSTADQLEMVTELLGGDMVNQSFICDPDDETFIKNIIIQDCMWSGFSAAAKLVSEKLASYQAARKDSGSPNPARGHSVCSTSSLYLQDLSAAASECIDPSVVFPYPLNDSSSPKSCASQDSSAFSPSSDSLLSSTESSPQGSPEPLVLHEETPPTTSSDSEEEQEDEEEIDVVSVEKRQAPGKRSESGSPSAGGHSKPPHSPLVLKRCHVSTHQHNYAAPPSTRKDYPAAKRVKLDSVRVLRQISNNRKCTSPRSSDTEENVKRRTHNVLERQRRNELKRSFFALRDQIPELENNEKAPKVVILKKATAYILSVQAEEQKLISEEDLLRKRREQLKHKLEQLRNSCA
Sequence of Bile acid receptor (Homo sapiens) (Q96RI1 whole entry, looked up, the tested form may be a part): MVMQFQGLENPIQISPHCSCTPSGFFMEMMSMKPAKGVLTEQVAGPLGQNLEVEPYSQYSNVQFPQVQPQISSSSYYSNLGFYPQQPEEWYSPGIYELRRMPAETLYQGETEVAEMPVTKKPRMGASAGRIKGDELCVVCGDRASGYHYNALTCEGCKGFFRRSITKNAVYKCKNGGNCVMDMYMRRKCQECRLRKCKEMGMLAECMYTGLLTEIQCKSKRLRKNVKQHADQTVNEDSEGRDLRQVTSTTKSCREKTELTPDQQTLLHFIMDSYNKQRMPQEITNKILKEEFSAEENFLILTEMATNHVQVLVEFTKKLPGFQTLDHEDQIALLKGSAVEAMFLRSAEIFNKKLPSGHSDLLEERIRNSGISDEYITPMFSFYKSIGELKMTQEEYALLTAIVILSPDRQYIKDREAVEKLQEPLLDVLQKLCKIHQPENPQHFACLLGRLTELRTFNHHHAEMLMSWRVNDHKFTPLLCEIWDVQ

Take `CCCCN(CCCCO)N=O`: the compound was classed as inactive in assay [1], in assay [3], in [4], in assay [5], in assay [6] and in assay [7]. Also, the outcome in assay [8], in assay [9] and in assay [10] was inactive. The AC50 in assay [2] is 8.41 µM (active).
As for `O=C(CCl)NCO`, the outcome in assay [1], in assay [11], in [3], in [12], in [4] and in assay [13] was inactive. The outcome in [14], in [15], in assay [16], in assay [17], in assay [18] and in assay [7] was inactive. Also, the compound was classed as inactive in assay [8], in assay [9] and in assay [10].
For `NC(=O)c1ccc(N)nc1`, the compound was called inactive in assay [1], in [3], in assay [19], in assay [12], in [5] and in [20]. Besides, the outcome in assay [15], in assay [7], in assay [8], in [9] and in assay [10] was inactive.
Consider `CCNc1nc(NCC)nc(SC)n1`, for which the result in assay [1], in assay [2], in assay [3], in assay [5], in assay [16] and in assay [6] was inactive. Besides, the outcome in [17], in [7], in [8], in [9] and in [10] was inactive.
Regarding `CNC(=O)N(C)c1nc2ccccc2s1`, the compound was classed as inactive in [1], in assay [11], in assay [3], in [19], in [4] and in assay [5]. Besides, the compound was called inactive in [20], in [14], in assay [15], in assay [6], in assay [17] and in assay [7]. Also, the outcome in [9] and in [10] was inactive.
